outcome, Potency and max activation data for 15 compounds are collected here from PubChem BioAssay (Tox21).

Experiment [1] deals with Thyrotropin-releasing hormone receptor (Homo sapiens) (UniProt P34981). Put plainly: qHTS assay to identify small molecule agonists of the thyrotropin-releasing hormone receptor (TRHR) signaling pathway (AID 1346891; calls by dose curve; further: series mostly up to about 58 µM). The method in brief:
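Agonist-mode intracellular calcium readout: kinetic fluorescence over 3 min at 1 s intervals after compound addition to TRHR-HEK293 cells (18 h seeded, 2 h dye-loaded at 37 C). Fifteen concentrations, triplicates.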
Background: qHTS replaces the single test concentration by a dilution series.

The nature of experiment [2]: Caspase-3/7 induction in HepG2 cells by small molecules, qHTS assay (AID 1346978). Further: nearly all actives have a fitted effect of over 15% in size. The method in brief: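 Caspase-3/7 induction was measured by Caspase-Glo 3/7 luminescence (30 min, room temperature) after a 17 hr compound exposure of wild-type HepG2 cells seeded at 2,000 per well and pre-incubated 5 hr.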
The nature of experiment [3]: Caspase-3/7 induction in CHO-K1 cells by small molecules, qHTS cell viability counter screen (AID 1346979). Further: nearly all actives have a fitted effect of over 35% in size. Further: potency means the concentration at half of the fitted maximal effect. The method in brief: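 Cytotoxicity counter screen: CellTiter-Fluor added to compound-treated wild-type CHO-K1 cells at 16 h (37C, 5% CO2), fluorescence measured 1 h later; same wells as caspase-3/7 measurement.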
The nature of experiment [4]: Caspase-3/7 induction in CHO-K1 cells by small molecules, qHTS assay (AID 1346980). Further: nearly all actives have a fitted effect of over 15% in size. The method in brief:
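Luminescent Caspase-Glo 3/7 read (30min, room temperature) quantified apoptosis induction. Cells were wild-type CHO-K1, treated with compound for 17hr at 37 C and 5% CO2.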

Experiment [5] can be described thus: Caspase-3/7 induction in HepG2 cells by small molecules, qHTS cell viability counter screen (AID 1346981). Further: nearly all actives have a fitted effect of over 30% in size. Further: potency means the concentration at half of the fitted maximal effect. The method in brief: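 Counter screen for cytotoxicity: HepG2 exposed 16 hr to compounds, then CellTiter-Fluor viability signal (fluorescence, 1 hr reagent incubation).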
The target of experiment [6] is Nuclear receptor subfamily 1 group I member 2 (Homo sapiens) (UniProt O75469). The experiment can be described thus: Human pregnane X receptor (PXR) small molecule agonists, qHTS assay (AID 1346982). Further: nearly all actives have a fitted effect of over 35% in size. Further: potency means the concentration at half of the fitted maximal effect. The method in brief:
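Luminescence (ONE-Glo, 30 min RT) after 24 hr compound exposure of PXR-Luc HepG2 cells; cells rested 5 hr post-plating in 5% charcoal-stripped FBS medium.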

The target of experiment [7] is Cytochrome P450 2D6 (Homo sapiens) (UniProt P10635). Put plainly: Cytochrome P450 Family 2 Subfamily D Member 6 (CYP2D6) small molecule antagonists: luciferase reporter qHTS assay (AID 1671196). Further: nearly all actives have a fitted effect of over 50% in size. Further: potency means the concentration at half of the fitted maximal effect. The method in brief: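 Inhibition of CYP2D6 was gauged by loss of luminescence, since light produced tracks the luciferin generated from a proluciferin substrate. A 10 min room-temperature preincubation preceded 1 h NADPH-supported turnover.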
Cytochrome P450 2D6 (Homo sapiens), sequence (P10635 whole entry, looked up): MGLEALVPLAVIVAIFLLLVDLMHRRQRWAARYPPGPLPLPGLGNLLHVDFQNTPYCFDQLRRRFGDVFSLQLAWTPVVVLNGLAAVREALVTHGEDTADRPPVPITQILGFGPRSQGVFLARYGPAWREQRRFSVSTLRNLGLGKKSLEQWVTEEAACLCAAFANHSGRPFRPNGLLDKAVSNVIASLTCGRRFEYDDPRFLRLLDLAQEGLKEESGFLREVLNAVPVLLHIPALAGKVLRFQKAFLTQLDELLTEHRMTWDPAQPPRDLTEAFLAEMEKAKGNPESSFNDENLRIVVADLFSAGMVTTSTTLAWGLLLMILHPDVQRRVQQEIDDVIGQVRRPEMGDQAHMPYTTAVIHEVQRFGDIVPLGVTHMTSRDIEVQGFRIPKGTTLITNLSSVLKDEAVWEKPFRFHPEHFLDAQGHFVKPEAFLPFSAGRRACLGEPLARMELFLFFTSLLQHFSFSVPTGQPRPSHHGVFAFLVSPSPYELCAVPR

Experiment [8] concerns the target Cytochrome P450 2C19 (Homo sapiens) (UniProt P33261). Put plainly: Cytochrome P450 Family 2 Subfamily C Member 19 (CYP2C19) small molecule antagonists: luciferase reporter qHTS assay (AID 1671197). Further: nearly all actives have a fitted effect of over 65% in size. Further: potency means the concentration at half of the fitted maximal effect. The method in brief:
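Relative luminescence units recorded 20 min after the detection reagent stopped a 1 h, 37C CYP2C19 reaction on proluciferin substrate, which was started by NADPH regeneration following 10 min room-temperature compound preincubation; ketoconazole positive control.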
A general note: A reporter such as luciferase makes a cellular process visible.

The target of experiment [9] is Cytochrome P450 2C9 (Homo sapiens) (UniProt P11712). The experiment can be described thus: Cytochrome P450 Family 2 Subfamily C Member 9 (CYP2C9) small molecule antagonists: luciferase reporter qHTS assay (AID 1671198). Further: nearly all actives have a fitted effect of over 50% in size. Further: potency means the concentration at half of the fitted maximal effect. The method in brief: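 Enzyme-substrate mix preincubated with compound 10 min at room temperature; reaction started with NADPH regeneration solution, 1 h 37C. Luminescent luciferin product read after 20 min detection reagent.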
Cytochrome P450 2C9 (Homo sapiens), sequence (P11712 whole entry, looked up): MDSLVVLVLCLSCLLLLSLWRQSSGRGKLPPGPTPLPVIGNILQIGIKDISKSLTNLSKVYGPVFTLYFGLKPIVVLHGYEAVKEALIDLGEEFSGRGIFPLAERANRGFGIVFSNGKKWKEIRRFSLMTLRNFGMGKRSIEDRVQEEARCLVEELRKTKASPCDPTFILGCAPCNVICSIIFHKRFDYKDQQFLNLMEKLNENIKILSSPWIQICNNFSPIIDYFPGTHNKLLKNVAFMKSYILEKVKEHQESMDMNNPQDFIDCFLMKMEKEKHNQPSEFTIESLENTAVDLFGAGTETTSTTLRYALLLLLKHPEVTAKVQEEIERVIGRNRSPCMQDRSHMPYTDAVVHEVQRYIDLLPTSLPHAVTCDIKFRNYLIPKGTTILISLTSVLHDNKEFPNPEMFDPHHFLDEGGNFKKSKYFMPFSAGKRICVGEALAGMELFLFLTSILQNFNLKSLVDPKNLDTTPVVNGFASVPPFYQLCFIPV

Experiment [10] deals with Cytochrome P450 1A2 (Homo sapiens) (UniProt P05177). Put plainly: Cytochrome P450 Family 1 Subfamily A Member 2 (CYP1A2) small molecule antagonists: luciferase reporter qHTS assay (AID 1671199). Further: nearly all actives have a fitted effect of over 50% in size. Further: potency means the concentration at half of the fitted maximal effect. The method in brief:
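Signal from luciferin formed by CYP1A2 from a proluciferin substrate is read as luminescence, expressed in relative luminescence units. Compounds sit with enzyme 10 min, NADPH-driven reaction runs 1 h, all at room temperature.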

The target of experiment [11] is Voltage-gated inwardly rectifying potassium channel KCNH2 (Homo sapiens) (UniProt Q12809). Put plainly: Human Ether-a-go-go-Related Gene (hERG) channel small molecule antagonists: fluorescence cell-based qHTS assay (AID 1671200). Further: series mostly up to about 77 µM; nearly all actives have a fitted effect of over 50% in size. The method in brief: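 Thallium flux as potassium surrogate: FluxOR II dye loaded 1 h at room temperature into hERG-expressing U2OS cells, then stimulus buffer added after 10 min. Kinetic 480 nm excitation/540 nm emission read, 2 min.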
Voltage-gated inwardly rectifying potassium channel KCNH2 (Homo sapiens), sequence (Q12809 whole entry, looked up): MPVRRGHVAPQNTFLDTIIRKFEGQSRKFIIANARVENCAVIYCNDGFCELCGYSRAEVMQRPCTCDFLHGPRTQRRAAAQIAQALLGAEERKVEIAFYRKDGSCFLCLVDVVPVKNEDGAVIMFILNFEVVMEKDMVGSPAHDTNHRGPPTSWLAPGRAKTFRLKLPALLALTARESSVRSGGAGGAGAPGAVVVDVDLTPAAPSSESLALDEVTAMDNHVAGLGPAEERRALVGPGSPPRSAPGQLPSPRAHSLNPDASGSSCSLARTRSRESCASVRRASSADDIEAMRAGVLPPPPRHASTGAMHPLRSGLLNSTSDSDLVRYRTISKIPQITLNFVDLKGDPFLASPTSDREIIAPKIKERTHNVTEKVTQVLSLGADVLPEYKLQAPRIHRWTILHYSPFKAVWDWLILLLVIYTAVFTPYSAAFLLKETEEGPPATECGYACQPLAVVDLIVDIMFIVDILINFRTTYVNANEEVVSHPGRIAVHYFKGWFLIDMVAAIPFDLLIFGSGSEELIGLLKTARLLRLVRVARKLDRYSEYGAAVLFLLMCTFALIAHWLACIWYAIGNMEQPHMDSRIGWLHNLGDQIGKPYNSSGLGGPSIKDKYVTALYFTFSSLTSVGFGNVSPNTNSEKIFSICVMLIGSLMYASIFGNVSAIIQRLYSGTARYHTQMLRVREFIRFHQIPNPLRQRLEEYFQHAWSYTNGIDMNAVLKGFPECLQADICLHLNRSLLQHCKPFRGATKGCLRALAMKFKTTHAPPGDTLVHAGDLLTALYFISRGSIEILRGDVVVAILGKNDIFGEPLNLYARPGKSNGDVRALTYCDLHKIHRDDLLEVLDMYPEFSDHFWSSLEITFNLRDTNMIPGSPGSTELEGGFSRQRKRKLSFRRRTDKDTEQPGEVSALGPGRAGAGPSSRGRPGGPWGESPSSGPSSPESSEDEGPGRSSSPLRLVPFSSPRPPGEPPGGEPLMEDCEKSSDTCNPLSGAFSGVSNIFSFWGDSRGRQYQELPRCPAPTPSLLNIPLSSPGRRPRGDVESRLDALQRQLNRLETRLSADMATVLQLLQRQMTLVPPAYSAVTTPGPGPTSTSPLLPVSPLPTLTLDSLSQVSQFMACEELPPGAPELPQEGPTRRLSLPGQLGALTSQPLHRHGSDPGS
Background: The hERG channel carries a current that helps repolarise heart muscle cells.

For experiment [12], the target named is Cytochrome P450 3A4 (Homo sapiens) (UniProt P08684). Put plainly: Cytochrome P450 Family 3 Subfamily A Member 4 (CYP3A4) small molecule antagonists: luciferase reporter qHTS assay (AID 1671201). Further: nearly all actives have a fitted effect of over 50% in size. Further: potency means the concentration at half of the fitted maximal effect. The method in brief:
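Recombinant human CYP3A4 converts a proluciferin substrate to luciferin over 1 h at room temperature after NADPH regeneration solution is added (compound preincubated 10 min); detection reagent stops reaction, luminescence read 20 min later as relative units.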

Experiment [13] in a line: Human pregnane X receptor (PXR) small molecule agonists, qHTS cell viability counter screen (AID 1346977). Further: nearly all actives have a fitted effect of over 50% in size. The method in brief: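 Same-well viability read: CellTiter-Fluor added after 23 hr compound exposure, fluorescence measured 1 hr later. Cells were PXR-Luc HepG2 seeded at 2,000/well in 5% charcoal-stripped FBS medium, rested 5 hr before dosing at 37 C.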
For experiment [14], the target named is Nuclear receptor subfamily 1 group I member 2 (Rattus norvegicus) (UniProt Q9R1A7). The experiment can be described thus: Rat pregnane X receptor (rPXR) activation by small molecules, qHTS assay (AID 1346983). Further: nearly all actives have a fitted effect of over 20% in size. The settings on record: rPXR luciferase reporter cells, One-Glo luminescence, 24 h; stronger effect = higher value. The method in brief: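 Luminescent readout (One-Glo luciferase, 30 min room temperature) followed 24 hr compound treatment at 37 C of rPXR cells plated 2,000 per well and preincubated 5hr; qHTS format with compounds delivered in DMSO.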
Nuclear receptor subfamily 1 group I member 2 (Rattus norvegicus), sequence (Q9R1A7 whole entry, looked up): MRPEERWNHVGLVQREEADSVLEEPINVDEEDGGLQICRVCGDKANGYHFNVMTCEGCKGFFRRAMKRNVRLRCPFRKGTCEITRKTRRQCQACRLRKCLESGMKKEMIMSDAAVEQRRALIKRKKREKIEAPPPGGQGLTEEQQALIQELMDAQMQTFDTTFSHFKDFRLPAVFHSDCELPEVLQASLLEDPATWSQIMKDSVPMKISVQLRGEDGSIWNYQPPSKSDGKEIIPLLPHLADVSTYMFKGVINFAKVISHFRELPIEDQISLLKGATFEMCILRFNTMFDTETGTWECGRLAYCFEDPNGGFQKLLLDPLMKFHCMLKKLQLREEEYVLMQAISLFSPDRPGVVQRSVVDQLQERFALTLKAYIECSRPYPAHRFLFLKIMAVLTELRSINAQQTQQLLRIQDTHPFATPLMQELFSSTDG

The target of experiment [15] is Nuclear receptor subfamily 1 group I member 2 (Homo sapiens) (UniProt O75469). Put plainly: CYP3A4 induction through human pregnane X receptor (PXR) by small molecules, qHTS assay (AID 1346984). Further: nearly all actives have a fitted effect of over 40% in size. The method in brief: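 DPX-2 reporter cells; 24h cpd, 37C; Luciferin-IPA 3uM final x3h; One-Glo 30 min RT; lumi read.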
Nuclear receptor subfamily 1 group I member 2 (Homo sapiens), sequence (O75469 whole entry, looked up): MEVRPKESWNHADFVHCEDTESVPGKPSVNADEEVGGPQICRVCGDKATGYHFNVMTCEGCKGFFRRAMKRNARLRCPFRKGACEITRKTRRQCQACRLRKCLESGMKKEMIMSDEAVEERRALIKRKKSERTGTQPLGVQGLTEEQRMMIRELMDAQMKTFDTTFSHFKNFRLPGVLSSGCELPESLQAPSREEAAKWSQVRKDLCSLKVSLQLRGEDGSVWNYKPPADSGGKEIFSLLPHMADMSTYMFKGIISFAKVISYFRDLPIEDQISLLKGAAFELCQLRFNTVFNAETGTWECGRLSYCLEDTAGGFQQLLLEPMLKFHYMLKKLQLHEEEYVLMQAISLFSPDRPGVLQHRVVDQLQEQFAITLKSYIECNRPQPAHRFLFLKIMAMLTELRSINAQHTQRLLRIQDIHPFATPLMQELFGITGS
Experiment [16] shares this target. The experiment can be described thus: Human pregnane X receptor (PXR) activation by small molecules, qHTS assay (AID 1346985). Further: nearly all actives have a fitted effect of over 40% in size. Further: potency means the concentration at half of the fitted maximal effect. The method in brief: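 DPX-2 cells (HepG2 co-transfected with a PXR response element and a CYP3A4-promoter luciferase construct) were seeded at 2,000 per well, rested 5 hr at 37C, then exposed to DMSO-dissolved compounds for 24 hr. Activation was read as luciferase luminescence.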

Values without a mark were called inactive. Inconclusive results are not listed. Activity calls are given as the source filed them. Unless noted, the call rests on the fitted dose curve; in most records, active means well fitted curve in the direction sought with a large enough effect in the repeat runs; inconclusive means weak or mixed curves; inactive means no such curve, though single readings can be large; an effect the other way counts as inactive or inconclusive.
On the % scale 0 is the no-effect control and ±100 the full control effect.

Cytochrome P450 3A4 (Homo sapiens), sequence (P08684 whole entry, looked up): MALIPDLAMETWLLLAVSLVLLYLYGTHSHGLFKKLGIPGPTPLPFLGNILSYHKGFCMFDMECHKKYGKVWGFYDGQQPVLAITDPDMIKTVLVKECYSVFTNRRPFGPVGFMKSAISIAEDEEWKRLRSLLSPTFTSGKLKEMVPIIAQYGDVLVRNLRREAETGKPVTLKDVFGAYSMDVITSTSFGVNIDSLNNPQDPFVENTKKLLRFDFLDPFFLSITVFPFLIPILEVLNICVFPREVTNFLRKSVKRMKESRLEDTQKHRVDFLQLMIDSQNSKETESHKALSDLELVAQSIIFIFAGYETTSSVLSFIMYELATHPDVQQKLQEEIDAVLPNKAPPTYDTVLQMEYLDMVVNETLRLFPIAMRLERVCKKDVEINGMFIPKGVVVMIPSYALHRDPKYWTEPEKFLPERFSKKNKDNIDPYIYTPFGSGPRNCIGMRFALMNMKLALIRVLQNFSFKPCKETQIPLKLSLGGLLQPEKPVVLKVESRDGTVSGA
Thyrotropin-releasing hormone receptor (Homo sapiens), sequence (P34981 whole entry, looked up): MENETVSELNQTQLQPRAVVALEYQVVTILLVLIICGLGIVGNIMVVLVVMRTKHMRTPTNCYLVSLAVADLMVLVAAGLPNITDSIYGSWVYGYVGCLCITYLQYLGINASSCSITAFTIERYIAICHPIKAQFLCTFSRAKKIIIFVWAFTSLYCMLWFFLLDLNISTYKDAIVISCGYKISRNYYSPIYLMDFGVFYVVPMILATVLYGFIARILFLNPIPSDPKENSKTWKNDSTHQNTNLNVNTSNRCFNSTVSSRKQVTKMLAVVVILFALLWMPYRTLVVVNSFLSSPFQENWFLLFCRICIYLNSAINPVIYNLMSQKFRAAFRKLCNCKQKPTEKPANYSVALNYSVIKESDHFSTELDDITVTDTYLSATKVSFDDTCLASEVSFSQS
Cytochrome P450 2C19 (Homo sapiens), sequence (P33261 whole entry, looked up): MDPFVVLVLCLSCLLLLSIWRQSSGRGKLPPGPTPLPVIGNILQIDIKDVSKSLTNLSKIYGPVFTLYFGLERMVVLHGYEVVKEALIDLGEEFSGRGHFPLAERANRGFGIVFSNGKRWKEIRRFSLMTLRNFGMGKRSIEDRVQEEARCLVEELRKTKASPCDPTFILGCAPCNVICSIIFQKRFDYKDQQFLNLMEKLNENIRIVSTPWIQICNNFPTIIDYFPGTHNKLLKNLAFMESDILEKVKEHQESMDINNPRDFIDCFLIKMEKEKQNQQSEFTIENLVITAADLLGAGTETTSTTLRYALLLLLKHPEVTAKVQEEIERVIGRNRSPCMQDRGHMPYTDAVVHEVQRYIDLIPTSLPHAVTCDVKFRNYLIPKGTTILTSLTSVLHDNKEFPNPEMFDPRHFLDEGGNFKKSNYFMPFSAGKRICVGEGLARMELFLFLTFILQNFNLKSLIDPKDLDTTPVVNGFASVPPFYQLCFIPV
Cytochrome P450 1A2 (Homo sapiens), sequence (P05177 whole entry, looked up): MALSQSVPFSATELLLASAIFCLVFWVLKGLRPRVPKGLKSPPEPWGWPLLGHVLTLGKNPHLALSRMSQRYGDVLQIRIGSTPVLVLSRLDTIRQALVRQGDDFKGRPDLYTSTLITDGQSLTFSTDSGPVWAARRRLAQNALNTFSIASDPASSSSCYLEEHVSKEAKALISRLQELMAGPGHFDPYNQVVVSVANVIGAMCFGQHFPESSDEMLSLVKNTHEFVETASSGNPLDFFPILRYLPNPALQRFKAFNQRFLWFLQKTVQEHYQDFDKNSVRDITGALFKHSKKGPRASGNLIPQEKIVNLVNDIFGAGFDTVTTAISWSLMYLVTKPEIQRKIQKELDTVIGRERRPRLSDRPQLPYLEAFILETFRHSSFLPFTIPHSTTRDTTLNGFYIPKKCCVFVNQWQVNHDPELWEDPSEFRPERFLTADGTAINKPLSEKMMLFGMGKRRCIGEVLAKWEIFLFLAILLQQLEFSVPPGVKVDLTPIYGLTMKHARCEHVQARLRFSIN

On to `N[C@@H](CCC(=O)Nc1ccc([N+](=O)[O-])cc1)C(=O)O`, for which the call in experiment [1] and in experiment [4] was inactive. The Potency result in experiment [2], in experiment [3], in [6], in experiment [7], in experiment [8] and in [9] was “inactive” throughout. For the same compound, the Potency entry in [10], in [11] and in experiment [12] was “inactive” in each case. In addition, the Potency in experiment [5] was 54.5 µM (active).

Take `CN(CCOc1ccc(NS(C)(=O)=O)cc1)CCc1ccc(NS(C)(=O)=O)cc1`: the Potency result in [13], in [2], in [3], in experiment [5], in [6] and in [15] was “inactive” in each case. For the same compound, the Potency entry in experiment [8] and in [10] was “inactive” in each case. Moreover, the result in experiment [4] was inactive. Moreover, in experiment [14], the max activation was -6.17%.

For the compound `CC[C@H](C)C(=O)O[C@H]1C[C@H](O)C=C2C=C[C@H](C)[C@H](CC[C@@H](O)C[C@@H](O)CC(=O)O)[C@H]21`, the Potency result in experiment [13], in experiment [2], in experiment [3], in experiment [5], in [6] and in experiment [15] was “inactive” each time. Besides, the Potency result in [16], in experiment [7], in experiment [8], in experiment [10], in experiment [11] and in experiment [12] was “inactive” throughout. For the same compound, the outcome in experiment [4] was inactive. For the same compound, the max activation in [14] is -0.271%.

For the compound `CC(C)CCCCOC(=O)c1ccccc1C(=O)OCCCCC(C)C`, the compound was called inactive in experiment [1] and in [4]. In addition, the Potency entry in [13], in [3], in [6], in experiment [7] and in experiment [11] was “inactive” throughout. For the same compound, the Potency in experiment [8] is 31.8 µM (active); in [9], 17.9 µM (active); in experiment [10] it was 17.9 µM (active).

Take `NS(=O)(=O)c1cc2c(cc1Cl)CN(C1CCCCC1)C2=O`: the compound was called inactive in experiment [1]. The Potency result in experiment [13], in experiment [3], in experiment [5], in experiment [7], in [8] and in [9] was “inactive” throughout. The Potency entry in experiment [10], in [11] and in experiment [12] was “inactive” in each case. Moreover, in [6], the Potency is 29.8 µM (active).

For the compound `CC(CC=O)CCCC(C)(C)O` (configuration not stated), the Potency entry in experiment [13], in experiment [2], in [3], in [5], in experiment [6] and in experiment [15] was “inactive” throughout. The Potency result in experiment [16], in [10], in experiment [11] and in experiment [12] was “inactive” throughout. In [4], the result was inactive. Also, the max activation in [14] was -1.75%. The Potency is 39.7 µM (active) in experiment [7] and 79.2 µM (active) in [8].

`C[C@@H](Oc1ccc(CNC(=O)c2cccnc2Oc2ccc3c(c2)OCO3)c(F)c1)C(=O)O`: the compound was classed as inactive in experiment [1] and in [4]. In addition, the Potency result in experiment [13], in experiment [3], in experiment [5], in [6], in experiment [7] and in experiment [8] was “inactive” throughout. Further, the Potency result in [10] and in experiment [11] was “inactive” each time.

As to `O=C(c1ccc(O)cc1)c1ccc(O)c(O)c1O`, in experiment [1], the compound was classed as inactive. Besides, the Potency entry in experiment [2], in experiment [9] and in experiment [11] was “inactive” throughout. The Potency in [3] was 61.4 µM (active); in experiment [5] it was 54.7 µM (active); in experiment [6] it was 13.7 µM (active); in [7] it was 40.1 µM (active); in experiment [8], 40.1 µM (active).

For the compound `Cc1cccc(C)c1NC(=O)c1ccccc1C(=O)O`, the call in experiment [1] and in experiment [4] was inactive. Also, the Potency result in [13], in experiment [6], in experiment [15], in experiment [16], in [7] and in experiment [8] was “inactive” in each case. Moreover, the Potency entry in experiment [10], in experiment [11] and in experiment [12] was “inactive” each time. Further, in experiment [14], the max activation is -1.88%.

With `COc1ccc2c(c1OC)C(=O)O[C@@H]2[C@H]1c2c(cc3c(c2OC)OCO3)CCN1C`, the compound was called inactive in experiment [1] and in experiment [4]. In addition, the Potency was 13.3 µM (active) in experiment [3]; 15 µM (active) in experiment [5]; 11.9 µM (active) in experiment [6]; 22.4 µM (active) in experiment [16]; 11 µM (active) in experiment [7]; 1.38 µM (active) in experiment [8]. Moreover, the Potency in experiment [9] is 0.871 µM (active). For the same compound, in experiment [14], the max activation is 8.04%. For the same compound, the Potency result in experiment [15], in [10] and in experiment [11] was “inactive” each time.

In the case of `OC[C@H](Cc1cccc(O)c1)[C@H](CO)Cc1cccc(O)c1`, the call in experiment [1] and in experiment [4] was inactive. The Potency entry in experiment [2], in experiment [3], in [5] and in [6] was “inactive” in each case. Also, the Potency in [8] was 32.5 µM (active); in [12], 18.3 µM (active).

As to `NS(=O)(=O)c1ccc(NC(=O)CCC(=O)O)cc1`, the Potency entry in experiment [13], in experiment [2], in experiment [3], in experiment [5], in experiment [6] and in [15] was “inactive” in each case. Further, the Potency result in [16], in [7], in [8], in experiment [9], in experiment [10] and in experiment [11] was “inactive” in each case. The Potency entry in experiment [12] is “inactive”. In experiment [4], the compound was called inactive. In addition, the max activation in experiment [14] is -2.26%.

As to `CCCCOCCOC(=O)COc1nc(Cl)c(Cl)cc1Cl`, the Potency entry in experiment [13], in [3], in experiment [5], in [9] and in experiment [12] was “inactive” in each case. The compound was called inactive in experiment [4]. Also, the Potency in experiment [8] is 31.7 µM (active); in experiment [10], 39.9 µM (active).

Regarding `CN=C(NC#N)Nc1ccc(C2=NNC(=O)CC2C)cc1` (configuration not stated), the Potency entry in experiment [13], in experiment [2], in [3], in [5], in experiment [6] and in experiment [7] was “inactive” throughout. Besides, the Potency entry in experiment [8], in [10], in experiment [11] and in experiment [12] was “inactive” throughout. In addition, the compound was classed as inactive in experiment [4].

Consider `CC(=O)Nc1cccc(C)c1`, for which the Potency entry in experiment [13], in experiment [2], in experiment [3], in [5], in experiment [6] and in experiment [7] was “inactive” throughout. For the same compound, the Potency entry in [11] and in [12] was “inactive” in each case. The compound was classed as inactive in [4]. The Potency in experiment [8] was 71.3 µM (active).
